The source of these data is ChEMBL document CHEMBL1961873, “Compounds: GSK PKIS; Assays: Nanosyn kinase panel” (2012).

Each structure is given as a SMILES string.

In assay [1] the target is Tyrosine-protein kinase SYK (Homo sapiens) (UniProt P43405). The settings on record: at 1 µM.
Assay [2] addresses T1, Tyrosine-protein kinase Tec (Homo sapiens) (UniProt P42680).
T1 sequence (whole entry): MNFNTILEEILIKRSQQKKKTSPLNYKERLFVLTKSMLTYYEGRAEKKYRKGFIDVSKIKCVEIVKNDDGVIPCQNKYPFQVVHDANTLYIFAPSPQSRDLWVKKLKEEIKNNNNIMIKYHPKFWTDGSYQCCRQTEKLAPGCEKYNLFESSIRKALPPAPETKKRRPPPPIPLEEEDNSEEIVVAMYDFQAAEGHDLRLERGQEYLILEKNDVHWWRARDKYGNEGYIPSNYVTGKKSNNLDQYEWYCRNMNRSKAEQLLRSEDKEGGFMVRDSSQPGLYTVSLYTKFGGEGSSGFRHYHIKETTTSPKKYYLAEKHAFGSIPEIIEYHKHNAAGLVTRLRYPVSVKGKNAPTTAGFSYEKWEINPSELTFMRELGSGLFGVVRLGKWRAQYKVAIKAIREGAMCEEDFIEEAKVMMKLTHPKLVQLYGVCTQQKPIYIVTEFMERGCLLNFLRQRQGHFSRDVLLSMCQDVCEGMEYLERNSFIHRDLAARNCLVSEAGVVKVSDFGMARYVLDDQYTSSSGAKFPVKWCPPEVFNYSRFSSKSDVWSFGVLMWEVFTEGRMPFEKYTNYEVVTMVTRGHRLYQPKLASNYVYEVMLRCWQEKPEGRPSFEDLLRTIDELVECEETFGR
Conditions: at 0.1 µM.

The target of assay [3] is T1, Tyrosine-protein kinase Tec (Homo sapiens). Conditions: at 1 µM.
The target of assay [4] is Angiopoietin-1 receptor (Homo sapiens) (UniProt Q02763). Conditions: at 0.1 µM.
Chain of Angiopoietin-1 receptor (Homo sapiens) (Q02763 whole entry): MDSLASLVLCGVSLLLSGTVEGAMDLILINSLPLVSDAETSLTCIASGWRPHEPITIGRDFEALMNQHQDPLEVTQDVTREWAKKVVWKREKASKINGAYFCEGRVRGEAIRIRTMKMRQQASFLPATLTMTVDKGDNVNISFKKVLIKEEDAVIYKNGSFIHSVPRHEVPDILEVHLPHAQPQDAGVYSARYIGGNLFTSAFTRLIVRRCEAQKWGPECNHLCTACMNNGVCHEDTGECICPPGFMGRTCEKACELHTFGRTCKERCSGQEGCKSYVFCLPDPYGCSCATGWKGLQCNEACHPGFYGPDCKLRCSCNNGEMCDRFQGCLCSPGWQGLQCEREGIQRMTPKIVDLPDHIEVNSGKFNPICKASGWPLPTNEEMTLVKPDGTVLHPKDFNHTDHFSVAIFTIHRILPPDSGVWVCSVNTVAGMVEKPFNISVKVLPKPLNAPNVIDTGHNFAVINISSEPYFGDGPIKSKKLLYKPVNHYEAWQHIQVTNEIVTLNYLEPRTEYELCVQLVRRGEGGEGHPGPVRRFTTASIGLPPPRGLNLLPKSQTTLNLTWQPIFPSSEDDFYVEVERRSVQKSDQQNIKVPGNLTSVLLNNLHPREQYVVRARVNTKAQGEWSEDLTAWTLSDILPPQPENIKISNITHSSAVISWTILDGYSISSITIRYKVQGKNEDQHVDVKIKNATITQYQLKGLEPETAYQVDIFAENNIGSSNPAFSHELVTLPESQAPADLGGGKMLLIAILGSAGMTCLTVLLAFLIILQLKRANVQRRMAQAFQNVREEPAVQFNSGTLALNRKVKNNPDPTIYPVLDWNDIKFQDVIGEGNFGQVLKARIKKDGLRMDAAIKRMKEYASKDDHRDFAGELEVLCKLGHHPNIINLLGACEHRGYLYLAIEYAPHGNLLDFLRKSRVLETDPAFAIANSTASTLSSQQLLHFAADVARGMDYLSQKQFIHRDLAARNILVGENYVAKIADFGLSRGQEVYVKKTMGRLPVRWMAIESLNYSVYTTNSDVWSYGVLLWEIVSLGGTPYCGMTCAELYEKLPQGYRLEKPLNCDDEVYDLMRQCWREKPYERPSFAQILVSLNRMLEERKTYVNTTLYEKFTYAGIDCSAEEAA
The target is the same in assay [5]. The settings on record: at 1 µM.
Assay [6] addresses T2, Non-receptor tyrosine-protein kinase TNK1 (Homo sapiens) (UniProt Q13470).
T2 sequence (whole entry): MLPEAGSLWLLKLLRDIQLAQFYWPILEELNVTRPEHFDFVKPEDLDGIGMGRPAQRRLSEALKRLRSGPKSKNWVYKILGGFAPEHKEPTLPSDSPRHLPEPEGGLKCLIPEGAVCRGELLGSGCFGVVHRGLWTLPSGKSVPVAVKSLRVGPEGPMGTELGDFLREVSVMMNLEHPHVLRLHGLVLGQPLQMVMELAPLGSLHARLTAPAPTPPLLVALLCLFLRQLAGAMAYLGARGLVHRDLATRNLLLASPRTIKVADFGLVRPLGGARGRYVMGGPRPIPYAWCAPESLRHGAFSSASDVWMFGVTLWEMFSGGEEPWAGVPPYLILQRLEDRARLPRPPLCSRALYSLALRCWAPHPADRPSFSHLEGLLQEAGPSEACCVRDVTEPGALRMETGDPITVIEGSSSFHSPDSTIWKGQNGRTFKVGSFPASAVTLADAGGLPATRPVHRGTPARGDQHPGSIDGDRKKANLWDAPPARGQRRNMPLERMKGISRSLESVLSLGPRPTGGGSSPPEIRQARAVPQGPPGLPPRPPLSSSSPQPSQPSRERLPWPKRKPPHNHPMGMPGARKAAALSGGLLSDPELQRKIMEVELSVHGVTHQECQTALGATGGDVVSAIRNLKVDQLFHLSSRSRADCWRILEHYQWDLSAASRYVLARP
Conditions: at 0.1 µM.

The target of assay [7] is T2, Non-receptor tyrosine-protein kinase TNK1 (Homo sapiens). The settings on record: at 1 µM.
The target in assay [8] is Activated CDC42 kinase 1 (Homo sapiens) (UniProt Q07912). The settings on record: at 0.1 µM.
Chain of Activated CDC42 kinase 1 (Homo sapiens) (Q07912 whole entry, looked up): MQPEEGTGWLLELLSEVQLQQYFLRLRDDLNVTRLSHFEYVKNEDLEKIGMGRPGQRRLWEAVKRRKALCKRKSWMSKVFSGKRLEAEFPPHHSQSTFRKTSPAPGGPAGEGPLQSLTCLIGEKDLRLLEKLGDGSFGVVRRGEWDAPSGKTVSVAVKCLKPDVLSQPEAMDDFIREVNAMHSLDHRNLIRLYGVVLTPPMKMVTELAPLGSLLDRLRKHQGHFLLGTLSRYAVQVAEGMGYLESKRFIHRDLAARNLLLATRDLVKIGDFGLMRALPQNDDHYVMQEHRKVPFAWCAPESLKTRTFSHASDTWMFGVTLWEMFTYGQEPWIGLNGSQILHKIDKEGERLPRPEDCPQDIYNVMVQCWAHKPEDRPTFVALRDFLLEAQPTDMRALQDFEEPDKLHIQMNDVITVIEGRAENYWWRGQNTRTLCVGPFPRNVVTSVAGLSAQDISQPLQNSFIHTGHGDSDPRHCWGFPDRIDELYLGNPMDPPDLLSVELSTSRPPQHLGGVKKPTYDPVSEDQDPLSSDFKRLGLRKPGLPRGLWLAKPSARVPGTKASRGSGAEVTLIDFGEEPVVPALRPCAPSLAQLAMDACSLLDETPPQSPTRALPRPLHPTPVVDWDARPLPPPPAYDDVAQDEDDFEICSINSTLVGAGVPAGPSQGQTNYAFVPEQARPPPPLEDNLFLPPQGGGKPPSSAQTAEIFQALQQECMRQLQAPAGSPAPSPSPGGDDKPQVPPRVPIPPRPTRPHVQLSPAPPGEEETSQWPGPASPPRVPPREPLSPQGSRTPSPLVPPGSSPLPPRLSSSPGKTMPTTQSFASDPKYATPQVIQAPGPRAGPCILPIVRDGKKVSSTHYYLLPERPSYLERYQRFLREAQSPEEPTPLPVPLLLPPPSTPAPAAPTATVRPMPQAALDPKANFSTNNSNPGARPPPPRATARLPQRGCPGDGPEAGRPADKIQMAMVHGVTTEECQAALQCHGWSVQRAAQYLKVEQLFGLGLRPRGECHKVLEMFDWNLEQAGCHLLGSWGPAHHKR
The target is the same in assay [9]. The settings on record: at 1 µM.
Assay [10] concerns the target High affinity nerve growth factor receptor (Homo sapiens) (UniProt P04629). Conditions: at 0.1 µM.
Assay [11] shares this target. The settings on record: at 1 µM.
The target in assay [12] is BDNF/NT-3 growth factors receptor (Homo sapiens) (UniProt Q16620). The settings on record: at 0.1 µM.
Chain of BDNF/NT-3 growth factors receptor (Homo sapiens) (Q16620 32-822 limits assumed): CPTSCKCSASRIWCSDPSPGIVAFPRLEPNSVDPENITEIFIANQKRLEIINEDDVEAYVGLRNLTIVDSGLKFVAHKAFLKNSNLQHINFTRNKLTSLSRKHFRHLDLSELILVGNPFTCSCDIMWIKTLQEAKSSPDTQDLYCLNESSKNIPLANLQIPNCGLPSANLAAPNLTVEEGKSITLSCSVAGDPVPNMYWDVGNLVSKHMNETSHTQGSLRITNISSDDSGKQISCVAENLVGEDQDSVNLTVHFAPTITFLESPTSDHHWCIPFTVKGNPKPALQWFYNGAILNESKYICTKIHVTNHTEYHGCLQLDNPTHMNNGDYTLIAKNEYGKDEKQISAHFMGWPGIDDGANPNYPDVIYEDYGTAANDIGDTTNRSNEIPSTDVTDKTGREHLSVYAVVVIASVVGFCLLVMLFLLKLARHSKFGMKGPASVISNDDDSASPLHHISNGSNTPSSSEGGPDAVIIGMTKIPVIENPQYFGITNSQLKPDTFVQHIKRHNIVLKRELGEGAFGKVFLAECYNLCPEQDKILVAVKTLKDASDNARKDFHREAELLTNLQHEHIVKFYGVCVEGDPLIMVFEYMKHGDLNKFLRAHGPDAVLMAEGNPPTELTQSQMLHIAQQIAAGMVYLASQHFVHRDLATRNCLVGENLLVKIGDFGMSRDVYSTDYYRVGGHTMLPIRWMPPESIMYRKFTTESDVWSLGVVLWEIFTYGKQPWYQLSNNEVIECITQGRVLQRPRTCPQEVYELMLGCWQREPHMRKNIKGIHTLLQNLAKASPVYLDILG
The target is the same in assay [13]. The settings on record: at 1 µM.
Assay [14] addresses NT-3 growth factor receptor (Homo sapiens) (UniProt Q16288). The settings on record: at 0.1 µM.
Assay [15] shares this target. The settings on record: at 1 µM.
Assay [16] concerns the target T3, Tyrosine-protein kinase TXK (Homo sapiens) (UniProt P42681).
T3 sequence (whole entry): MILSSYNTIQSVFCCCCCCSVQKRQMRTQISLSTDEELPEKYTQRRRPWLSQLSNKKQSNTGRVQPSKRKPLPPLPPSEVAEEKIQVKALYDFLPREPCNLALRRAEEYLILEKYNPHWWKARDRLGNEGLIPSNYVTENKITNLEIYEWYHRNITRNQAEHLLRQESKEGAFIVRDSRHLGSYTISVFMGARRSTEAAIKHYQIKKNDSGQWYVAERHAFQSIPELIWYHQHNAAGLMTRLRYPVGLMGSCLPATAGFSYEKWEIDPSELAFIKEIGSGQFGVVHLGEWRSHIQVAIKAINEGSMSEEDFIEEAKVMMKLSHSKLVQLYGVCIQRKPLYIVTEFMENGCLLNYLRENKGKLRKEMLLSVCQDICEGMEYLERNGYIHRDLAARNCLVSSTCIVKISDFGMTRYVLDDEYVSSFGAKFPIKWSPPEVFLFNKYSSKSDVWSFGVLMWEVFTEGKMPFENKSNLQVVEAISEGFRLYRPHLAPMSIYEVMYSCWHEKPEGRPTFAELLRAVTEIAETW
The settings on record: at 0.1 µM.

The target of assay [17] is T3, Tyrosine-protein kinase TXK (Homo sapiens). The settings on record: at 1 µM.
Assay [18] has as its target Non-receptor tyrosine-protein kinase TYK2 (Homo sapiens) (UniProt P29597). The settings on record: at 0.1 µM.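 Note: each value is a mean of the inhibition readings.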
Assay [19] deals with T4, Dual specificity protein kinase TTK (Homo sapiens) (UniProt P33981).
T4 sequence (whole entry): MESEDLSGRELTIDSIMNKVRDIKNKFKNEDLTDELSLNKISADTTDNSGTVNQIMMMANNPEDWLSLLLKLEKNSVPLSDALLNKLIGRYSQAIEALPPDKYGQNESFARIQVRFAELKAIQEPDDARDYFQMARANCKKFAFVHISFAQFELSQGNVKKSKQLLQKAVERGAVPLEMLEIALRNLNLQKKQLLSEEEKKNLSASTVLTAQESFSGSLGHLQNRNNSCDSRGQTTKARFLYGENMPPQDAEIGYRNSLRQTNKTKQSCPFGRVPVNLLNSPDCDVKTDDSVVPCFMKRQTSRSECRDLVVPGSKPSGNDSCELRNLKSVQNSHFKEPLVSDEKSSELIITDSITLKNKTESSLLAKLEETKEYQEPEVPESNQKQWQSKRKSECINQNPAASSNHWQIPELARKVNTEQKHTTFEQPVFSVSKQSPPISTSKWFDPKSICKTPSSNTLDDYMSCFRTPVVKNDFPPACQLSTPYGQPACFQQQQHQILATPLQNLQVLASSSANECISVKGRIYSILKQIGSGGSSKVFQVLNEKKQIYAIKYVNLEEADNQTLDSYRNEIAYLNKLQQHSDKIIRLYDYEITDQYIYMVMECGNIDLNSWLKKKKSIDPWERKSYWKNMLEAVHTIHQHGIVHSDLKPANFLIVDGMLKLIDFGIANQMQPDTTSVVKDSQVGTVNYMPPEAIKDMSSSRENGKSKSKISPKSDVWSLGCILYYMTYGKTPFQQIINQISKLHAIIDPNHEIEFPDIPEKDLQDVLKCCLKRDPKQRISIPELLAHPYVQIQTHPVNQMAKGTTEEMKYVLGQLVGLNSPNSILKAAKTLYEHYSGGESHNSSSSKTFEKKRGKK
Conditions: at 1 µM.

Assay [20] has as its target T5, Aurora kinase A (Homo sapiens) (UniProt O14965).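 Note: each reported value is a mean percent inhibition of Aurora-A.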
T5 sequence (whole entry): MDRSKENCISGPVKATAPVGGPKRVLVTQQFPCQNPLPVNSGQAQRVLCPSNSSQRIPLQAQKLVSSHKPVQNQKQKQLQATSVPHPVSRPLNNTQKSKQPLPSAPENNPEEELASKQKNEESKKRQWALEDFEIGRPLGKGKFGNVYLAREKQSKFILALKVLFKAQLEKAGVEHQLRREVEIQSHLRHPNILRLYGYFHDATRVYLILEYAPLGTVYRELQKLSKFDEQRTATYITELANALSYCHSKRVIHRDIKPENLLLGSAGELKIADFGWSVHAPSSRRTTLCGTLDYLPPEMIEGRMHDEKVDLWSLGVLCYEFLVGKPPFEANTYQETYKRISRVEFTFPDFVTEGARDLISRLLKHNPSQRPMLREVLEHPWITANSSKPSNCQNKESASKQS
The settings on record: at 0.1 µM.

Chain of NT-3 growth factor receptor (Homo sapiens) (Q16288 32-839 limits assumed): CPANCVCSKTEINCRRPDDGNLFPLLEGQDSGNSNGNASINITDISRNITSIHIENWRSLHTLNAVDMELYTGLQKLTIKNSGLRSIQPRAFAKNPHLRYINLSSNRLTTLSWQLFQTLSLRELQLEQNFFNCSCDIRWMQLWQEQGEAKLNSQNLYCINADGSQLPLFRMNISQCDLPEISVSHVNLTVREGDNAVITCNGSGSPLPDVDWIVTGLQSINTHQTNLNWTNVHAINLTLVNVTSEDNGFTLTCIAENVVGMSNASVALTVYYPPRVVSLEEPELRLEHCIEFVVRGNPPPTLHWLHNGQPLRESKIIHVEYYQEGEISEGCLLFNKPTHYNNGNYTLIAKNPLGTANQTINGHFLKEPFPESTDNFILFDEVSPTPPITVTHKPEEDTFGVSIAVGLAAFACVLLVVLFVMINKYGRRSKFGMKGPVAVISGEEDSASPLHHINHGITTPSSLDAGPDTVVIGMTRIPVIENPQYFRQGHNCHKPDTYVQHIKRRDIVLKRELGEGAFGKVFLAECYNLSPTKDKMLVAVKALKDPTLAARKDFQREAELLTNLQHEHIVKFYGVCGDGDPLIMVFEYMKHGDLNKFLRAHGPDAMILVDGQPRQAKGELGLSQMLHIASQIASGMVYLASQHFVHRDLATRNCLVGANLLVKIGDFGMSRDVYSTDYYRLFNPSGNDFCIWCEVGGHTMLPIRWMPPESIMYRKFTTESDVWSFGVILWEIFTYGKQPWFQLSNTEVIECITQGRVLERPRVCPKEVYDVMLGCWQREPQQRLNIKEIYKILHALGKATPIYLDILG
Chain of High affinity nerve growth factor receptor (Homo sapiens) (P04629 33-796 limits assumed): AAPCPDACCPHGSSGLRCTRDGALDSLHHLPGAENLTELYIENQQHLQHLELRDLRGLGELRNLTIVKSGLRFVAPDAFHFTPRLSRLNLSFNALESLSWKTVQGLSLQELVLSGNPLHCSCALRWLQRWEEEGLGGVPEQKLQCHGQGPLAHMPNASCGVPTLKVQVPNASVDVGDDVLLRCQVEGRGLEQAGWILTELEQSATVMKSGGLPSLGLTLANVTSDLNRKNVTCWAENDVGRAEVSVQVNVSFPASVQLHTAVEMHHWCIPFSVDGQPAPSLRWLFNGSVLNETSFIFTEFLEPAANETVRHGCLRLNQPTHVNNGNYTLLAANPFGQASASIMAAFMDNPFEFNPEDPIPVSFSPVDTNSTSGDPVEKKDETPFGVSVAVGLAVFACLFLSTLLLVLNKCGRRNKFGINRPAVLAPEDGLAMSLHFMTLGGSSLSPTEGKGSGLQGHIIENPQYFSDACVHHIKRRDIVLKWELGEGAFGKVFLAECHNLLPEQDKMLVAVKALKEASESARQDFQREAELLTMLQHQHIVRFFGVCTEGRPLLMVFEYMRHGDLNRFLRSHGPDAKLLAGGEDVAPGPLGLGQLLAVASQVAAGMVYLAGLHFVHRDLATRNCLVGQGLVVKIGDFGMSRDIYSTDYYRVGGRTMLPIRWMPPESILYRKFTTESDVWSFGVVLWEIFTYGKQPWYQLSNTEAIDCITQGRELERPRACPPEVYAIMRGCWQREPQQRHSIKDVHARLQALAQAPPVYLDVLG

The inhibition is the relative decrease from the control value, in per cent. Consider `CCCN1CCC(Oc2cc(Nc3nc(Nc4cccc(F)c4C(N)=O)c4cc[nH]c4n3)c(OC)cc2Cl)CC1`, for which the inhibition is 2.76% in assay [1]; 1% in assay [2]; 3.16% in assay [3]; 4.02% in [4]; 10.1% in assay [5]; -2.66% in assay [6]. The inhibition in [7] was 1.46%; in [8] it was -0.19%; in [9], 2.16%; in assay [10], 2.22%; in [11], 5.14%; in assay [12], -1.93%. Besides, the inhibition in assay [13] is 3.41%; in [14], -1.48%; in assay [15], 5.25%; in [16], 2.84%; in assay [17], 3.46%; in [18] it was 0.33%. Moreover, the inhibition in assay [19] turned out to be 33.7%; in assay [20], 0.38%.
Consider `CC1=C(C(=O)Nc2ccc3[nH]ncc3c2)C(c2ccc(F)cc2)NC(=O)N1` (stereo not given), for which the inhibition in assay [1] turned out to be 1.72%; in assay [2] it was 2.11%; in assay [3], 2.37%; in assay [4] it was 0.66%; in assay [5], 3.1%; in assay [6], 4.95%. The inhibition is 31.2% in assay [7]; 0.84% in assay [8]; 3.68% in assay [9]; 0.85% in [10]; 3.3% in assay [11]; 0.91% in [12]. Further, the inhibition in assay [13] stood at 4.06%; in assay [14], 0.06%; in assay [15] it was 5.04%; in [16] it was 1.25%; in assay [17] it was 3.78%; in assay [18], 1.26%. The results for the inhibition in assay [19] and in [20] were 1.11% and 7.75%, respectively.
As for `CS(=O)(=O)CCN(CC#N)Cc1ccc(-c2ccc3ncnc(Nc4ccc(OCc5cccc(F)c5)c(Cl)c4)c3c2)o1`, the inhibition was 1.94% in assay [1]; -2.12% in [2]; -1.96% in assay [3]; 2.27% in [4]; 1.84% in assay [5]; 2.76% in [6]. Moreover, the inhibition in assay [7] is 23.2%; in assay [8], -0.59%; in [9], 0.01%; in assay [10], 2.64%; in [11], 4.12%; in [12] it was 1.7%. For the same compound, the inhibition in assay [13] is 3.2%; in [14], 1.69%; in [15] it was 1.13%; in assay [16] it was -2.35%; in assay [17] it was -2.94%; in [18], -3.9%. Moreover, the inhibition in assay [19] is 5.67%; in [20], -2.58%.
